# The list is not random: actives were taken first. Their share in the collection is about 5.4%.
# HSF1 inh – HSF1 inhibition; NIH3T3-HGL HSE-luciferase, MG132-induced, luminescence 8 h; active compounds read low; 300,000 tested, 0.77% active; activity change, negative = inhibition, % at 7.5 µM (by protocol);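 active = more than half of replicate wells show activity change below -50%, luminescence cut by over half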;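 also: luciferase reports HSF-1 transcriptional activity via heat shock element; 0% = median of DMSO wells and -100% = zero luminescence signal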
# AHR activator – activators of human aryl hydrocarbon receptor. AHR-responsive luciferase reporter cells, luminescence. 320,000 tested, 2.5% active. activation, % at 5 µM. P35869; in the data active = activation above about 47%;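 also: 0% = vehicle wells and 100% = reference agonist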
# Target sequence (P35869 whole entry, looked up): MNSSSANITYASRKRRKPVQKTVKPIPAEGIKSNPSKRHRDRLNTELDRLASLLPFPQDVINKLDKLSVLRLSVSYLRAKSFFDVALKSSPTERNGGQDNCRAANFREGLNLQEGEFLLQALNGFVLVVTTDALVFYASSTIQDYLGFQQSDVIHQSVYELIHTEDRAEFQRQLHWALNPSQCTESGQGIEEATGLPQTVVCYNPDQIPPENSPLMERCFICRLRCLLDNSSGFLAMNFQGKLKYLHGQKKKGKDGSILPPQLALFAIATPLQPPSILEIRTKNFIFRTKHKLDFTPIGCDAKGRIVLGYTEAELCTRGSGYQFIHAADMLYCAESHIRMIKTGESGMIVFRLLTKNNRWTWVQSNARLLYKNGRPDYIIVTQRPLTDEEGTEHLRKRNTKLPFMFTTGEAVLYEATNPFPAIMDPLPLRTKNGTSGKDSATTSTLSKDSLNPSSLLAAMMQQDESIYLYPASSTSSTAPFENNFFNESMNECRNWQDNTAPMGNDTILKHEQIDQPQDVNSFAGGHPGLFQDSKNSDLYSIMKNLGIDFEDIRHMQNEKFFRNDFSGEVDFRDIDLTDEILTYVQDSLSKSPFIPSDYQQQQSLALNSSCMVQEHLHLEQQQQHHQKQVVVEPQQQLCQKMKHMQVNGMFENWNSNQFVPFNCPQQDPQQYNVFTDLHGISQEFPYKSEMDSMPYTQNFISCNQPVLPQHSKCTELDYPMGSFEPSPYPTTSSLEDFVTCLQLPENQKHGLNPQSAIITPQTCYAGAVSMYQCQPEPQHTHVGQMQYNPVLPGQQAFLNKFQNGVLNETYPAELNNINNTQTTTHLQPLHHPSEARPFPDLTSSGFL
# GAA850 FXN act – activators of GAA850 frataxin (FXN) promoter; HEK293 lucGAA850 FXN promoter luciferase reporter, 24 h; percent of 10 µM SAHA response; activation, % at 6 µM; 360,000 tested, 0.56% active;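 active = activation above the average of all compounds screened plus 3 SD, cutoff fixed separately per campaign, cut at about 7.5% in these data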;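 also: 0% = DMSO wells and 100% = 10 µM SAHA wells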
# HSF1 activator – increases HSF-1 driven luciferase reporter signal | NIH3T3-HGL HSF-1 luciferase reporter, MG132, 8 h; 100% = twice DMSO control signal | activation, % at 9 µM | 300,000 tested, 1.7% active | AID 504408;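 active = mean replicate activation of at least 50% with a set share of replicates each reaching 50%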;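 also: 0% = median of the neutral control wells and 100% = twice that signal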
# DAX1 inh – NR0B1 (DAX1) inhibition; P51843; HEK293 Gal4-DAX1 luciferase reporter, luminescence; inhibition, % at 6.75 µM; 340,000 tested, 0.99% active; AID 504766;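 active = inhibition above the mean over all tested compounds plus 3 SD, cut at about 4.2% in these data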;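 also: 0% = DAX1-transfected cells with DMSO and 100% = empty-vector control cells with DMSO; inhibition shows as a rise in luminescence from relieved DAX1 repression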
# The depositor's hits bear a star; · = no result shown.
SMILES,HSF1 inh,AHR activator,GAA850 FXN act,HSF1 activator,DAX1 inh
NC(=O)c1ccc(NC(=O)CSC(=O)c2ccccc2)cc1,·,1,0,·,0
c1ccc(CCN2CCN(c3ncnc4c3cnn4-c3ccccc3)CC2)cc1,9,9,0,24,-2
Cc1cc(C(=O)NNC(=O)c2cccs2)nn1C(C)(C)C,3,3,3,-7,1
CCS(=O)(=O)N1CCN(c2ccc(Cl)cc2[N+](=O)[O-])CC1,-3,-3,2,27,-2
Cc1ccc2cc(C#N)c(SCC(=O)NCc3ccco3)nc2c1,-1,18,0,3,1
Cc1ccc2c(c1)N=C(c1ccccc1)CC(C(Cl)Cl)=N2,43,62*,0,61*,-1
CCNC(=O)C1(C)CCCN(C(=O)c2ccnc(Cl)c2)C1 (stereo not given),·,·,-1,·,·
Cc1cccc(-n2ncc3c(Nc4ccc(F)cc4)ncnc32)c1,31,-9,2,51*,1
COc1cccc(/C=N/NC(N)=S)c1OCc1cccc(Cl)c1,5,60*,0,10,1
O=C(NCc1ccccc1Br)c1ccc2c(c1)OCCO2,2,1,2,3,-1
Cc1ccccc1Cn1c(-c2cncs2)nc2ccccc21,65,12,0,69*,-2
Cn1ncc(Cl)c1C(=O)Nc1ccc(CN2CCCCC2)cc1,-1,76*,-2,-15,2
CCOc1ccc(OCc2ccc(C(=O)O)o2)cc1,-7,3,2,-3,-4
CCC(=O)Nc1ccc(C(=O)OCc2ccc(Cl)c(Cl)c2)cc1,-5,0,1,21,-1
COc1ccc(NC(=O)c2c(NC(=O)CNCc3ccco3)sc3c2CCC3)cc1,8,53*,-1,8,-2
Cc1cc(C(=O)CSc2nnc3ccccn23)c(C)n1-c1ccccc1,-81*,-8,-12,-85,-6
CC1(C)CC2(CC(C)(C)N1)OC(=O)N1CCc3ccccc3C12C (stereo not given),-5,8,1,2,4.2*
CC(C)(NC(=O)c1cc(Cl)c2ccccc2c1O)C(=O)O,-83*,15,2,-87,2
C=CCNC(=S)N/N=C/c1ccc(-c2ccc(OC)cc2)o1,28,64*,2,40,-1
COc1cccc(CC(=O)N[C@@H](CCSC)c2nc3ccccc3[nH]2)c1,-54*,4,-2,-66,1
Cc1ccc(Cl)cc1NC(=O)C1CCCN1S(=O)(=O)c1ccc(-c2ccc(=O)[nH]n2)s1 (stereo not given),11,18,-2,4,0
CCCCCC(=O)Nc1nc(C)c(-c2csc(Nc3ccccc3OCC)n2)s1,-1,67*,-1,2,1
COc1ccc(C2C=C(C34CC5CC(CC(C5)C3)C4)NC(=S)N2)cc1 (stereo not given),-3,0,3,-3,0
CCOc1nc(N=C(N)N)nc2c(C)cccc12,0,49*,-3,13,-1
CCc1ccc(N2C(=O)Cc3c2nc(N)c(C#N)c3N)cc1,-4,52*,4,11,1
SMILES,HSF1 inh,AHR activator,GAA850 FXN act,HSF1 activator,DAX1 inh
O=C(N/N=C/c1cccc2ccccc12)c1cccs1,16,·,7,32,4.5*
NNC(=O)c1sc(-c2ccccc2)cc1N,4,66*,2,-10,-1
CCN(CC)C(=O)COc1coc(CN2CCN(c3ccc(F)cc3)CC2)cc1=O,-62*,1,-1,-69,0
O=C(NNc1nc2ccccc2s1)c1ccc(F)cc1,·,54*,2,·,0
COCCn1c(=NC(=O)c2ccc(S(=O)(=O)N3CCCc4ccccc43)cc2)sc2cc(S(C)(=O)=O)ccc21,-13,1,-4,7,4.7*
O=C(NCCc1ccccc1)Nc1ccc2c(c1)OCO2,26,71*,2,62*,2
COc1cccc(CSc2nnc(C(F)(F)F)n2Cc2ccc(F)cc2)c1,38,2,2,87*,0
COc1ccc(CN(C(=O)c2ccccc2Br)C2CCS(=O)(=O)C2)cc1 (stereo not given),-7,1,3,9,0
Cc1[nH]n(-c2ccccc2)c(=O)c1N=Nc1cccc(Cl)c1,6,58*,1,10,2
Clc1ccc(Nc2nc3cccnc3s2)cc1,28,53*,7,27,2
COc1ccc(/C=C2\Oc3ccccc3C2=O)cc1,·,6,3,·,-2
S=C1NC2(CCS1)Oc1ccccc1C1CC(c3ccccc3)=NN12 (stereo not given),-2,·,·,13,·
Cc1cccc(-n2ncc3c(N)ncnc32)c1,4,19,4,24,0
NS(=O)(=O)c1ccc(NC(=O)CSc2nc3c(cnn3-c3ccccn3)c(=O)[nH]2)cc1,·,·,2,·,0
O=CNc1cc(-c2ccc(C(=O)NC3CC3)cc2)cn2c(-c3ccc(F)cc3)cnc12,·,·,-4,·,·
CN(Cc1ccccc1)C(=O)c1cc(-c2ccc(Br)cc2)on1,18,-2,3,62*,-1
O=C(N/N=C1\CC(c2ccccc2)Oc2ccccc21)c1ccc(O)cc1 (stereo not given),35,29,0,71*,-1
CC(C)C(=O)N1CCCC1(C)C(=O)Nc1ccc(-n2cncn2)cc1 (stereo not given),·,·,0,·,·
Cc1ccccc1CC1SC(N=C(N)N)=NC1=O (stereo not given),4,-1,2,-6,3
COc1ccc(C(C)=O)cc1COC(=O)C1CC(=O)N(Cc2ccccc2)C1 (stereo not given),-9,4,0,-8,0
Cc1ccc2cc(CCNC(=O)c3cccs3)c(=O)[nH]c2c1,·,-3,2,·,2
N/C(=N\OC(=O)c1cccc2ccccc12)c1ccccn1,-4,61*,1,3,1
N/C(=N\OC(=O)c1cccc([N+](=O)[O-])c1)c1ccccn1,19,68*,2,38,4
Cc1ccc(C(=O)Nc2cccnc2)cc1S(=O)(=O)N1CCCCCC1,9,77*,1,35,-1
NS(=O)(=O)c1ccc(N/N=C/c2ccc3c(c2)OCO3)c([N+](=O)[O-])c1,1,114*,2,2,1
CCCCCCOc1ccc(/C=N/NC(=O)C2CC2)cc1,·,·,1,·,0
CCOc1ccccc1Nc1nc(-c2sc(NC(=O)c3ccccc3)nc2C)cs1,-12,72*,·,-32,·
CCOC(=O)c1c(C)n(C)c2ccc(OC)c(NC(=O)c3cccs3)c12,2,20,0,23,0

# Screening data as filed in PubChem.
